Screening data as filed in PubChem.
FLuc modulator – qHTS profiling assay for firefly luciferase inhibitor/activator using purifed enzyme and Km concentrations of substrates (counterscreen for miR-21 project); purified FLuc, Km substrates, luminescence inhibition; AID 588342, 2011; actives 6.9% (n = 360,000); Potency, µM (titrated, usually from 57.5 µM), inactives show at the highest dose activity change, negative = inhibition, hits mostly inhibitors;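 further: plate controls were vehicle for no effect and reference inhibitor for full effect; nearly all actives have a fitted effect of over 55% in size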
Target sequence (P08659 whole entry, looked up): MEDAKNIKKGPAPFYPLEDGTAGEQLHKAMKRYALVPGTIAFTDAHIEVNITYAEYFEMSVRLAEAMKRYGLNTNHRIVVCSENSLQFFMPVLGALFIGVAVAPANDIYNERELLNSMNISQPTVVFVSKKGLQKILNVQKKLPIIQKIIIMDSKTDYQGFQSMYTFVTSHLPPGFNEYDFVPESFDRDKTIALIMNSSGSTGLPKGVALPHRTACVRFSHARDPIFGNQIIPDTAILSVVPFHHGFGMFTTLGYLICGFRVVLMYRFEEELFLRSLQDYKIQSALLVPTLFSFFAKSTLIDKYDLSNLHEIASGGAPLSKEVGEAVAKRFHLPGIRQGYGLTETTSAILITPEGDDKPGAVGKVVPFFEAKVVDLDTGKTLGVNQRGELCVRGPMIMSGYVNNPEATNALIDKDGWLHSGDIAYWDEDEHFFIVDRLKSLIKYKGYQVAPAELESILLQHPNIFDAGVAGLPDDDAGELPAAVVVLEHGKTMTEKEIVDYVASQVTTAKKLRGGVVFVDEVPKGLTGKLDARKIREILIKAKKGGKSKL
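Purified P. pyralis luciferase (10nM final) with 10uM D-luciferin and 10uM ATP (Km levels) in 50mM Tris acetate pH 7.5, 10mM Mg acetate, 0.01% Tween-20, 0.05% BSA; qHTS 6-point titration, ~60 µM downward; luminescence read.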
ELG1 genotox – qHTS screen for small molecules that induce genotoxicity in human embryonic kidney (HEK293T) cells expressing luciferase-tagged ELG1; Potency, µM (series often up to 46 µM), without a hit: top-dose activity change, positive = activation, most hits filed as activators; HEK293T ELG1-luciferase reporter, luminescence, 16 h; actives 1.3% (n = 330,000); further: % of control where 0% means no effect; nearly all actives have a fitted effect of over 60% in size
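Genotoxicity was scored as increased ELG1-luciferase reporter signal, measured by ONE-Glo luminescence (30 min, room temperature). Compound or vehicle exposure of the HEK293T reporter cells lasted 16 hr at 37°C.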
SMN2 splice enh – qHTS Assay for Enhancers of SMN2 Splice Variant Expression. actives 2.8% (n = 210,000). Potency, µM (doses to about 46.1 µM), inactives show at the highest dose activity change, positive = activation, usual class: activators. AID 1458, 2008. HEK293 SMN2-luciferase splicing reporter, luminescence, 30-36 h; further: % of control where 0% means no effect; nearly all actives have a fitted effect of over 55% in size
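HEK293 cells carry an SMN2 minigene-luciferase reporter in which exon 7 inclusion puts luciferase in frame. Cells were seeded at 2000 cells/well, attached for 10-12 hours, then exposed to compounds for 30-36 hours at 37C before ONE-Glo luminescence.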
NPC1 promoter act – qHTS Assay for NPC1 Promoter Activators | actives 2.4% (n = 320,000) | AID 485313, 2010 | Huh7 NPC1 promoter luciferase reporter, 24 h | Potency, µM (titrated, usually from 9.22 µM), for inactives: at the top dose activation, usual class: activators; further: % of control where 0% means no effect; nearly all actives have a fitted effect of over 60% in size
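Huh7 reporter cells (NPC1 promoter driving luciferase) are dosed with compound for 24 h at 37 °C, 5% CO2; luciferase detection reagent is then added and luminescence measured after 10 min at ambient temperature.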
Luc counter – Counterscreen for Luciferase (Kinase-Glo TM) Inhibition. actives 0.28% (n = 200,000). Luciferin 4-monooxygenase (Photuris pensylvanica), Q27757. Potency, µM (top dose mostly 38.3 µM), for the others: at the highest dose activity change, negative = inhibition, most hits filed as inhibitors. Kinase-Glo luciferase, ATP luminescence, 8 min. AID 1379, 2008; further: on the % scale 0 is the no-effect control and ±100 the full control effect; nearly all actives have a fitted effect of over 60% in size
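Compound is pinned into ATP-containing buffer (10 uM ATP, imidazole pH 7.2, 7 mM MgCl2). Kinase-Glo luciferase reagent is then added. Light output is recorded following an 8-min room-temperature incubation.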
Rab9 promoter act – qHTS Assay for Rab9 Promoter Activators; Huh7 Rab9 promoter-luciferase reporter, luminescence, 24 h; Potency, µM (series often up to 9.22 µM), for the others: at the highest dose activation, negative = inhibition, usual class: activators; actives 2.8% (n = 320,000); AID 485297, 2010; further: % of control where 0% means no effect; nearly all actives have a fitted effect of over 60% in size
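Promoter activation is measured as luciferase luminescence in Huh7 cells stably transfected with a Rab9 promoter–luciferase construct, following 24 h compound exposure at 37 °C and 10 min reagent incubation at ambient temperature.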
Numbers without * were called inactive; ? = inconclusive; / = not tested or not shown; [ ] = another dose, or the depositor's remark. Rows were chosen to be rich in hits. Some 7.3% of all compounds tested hit in one or more screens of this group. The call rests on the fitted dose curve; in most records, active means well fitted curve in the direction sought with a large enough effect; inconclusive means small, poorly fitted or top-dose-only effect, or another doubt; inactive means no such curve, though single readings can be large; an effect the other way counts as inactive or inconclusive. Potency means the concentration at half of the fitted maximal effect.

SMILES	FLuc modulator	ELG1 genotox	SMN2 splice enh	NPC1 promoter act	Luc counter	Rab9 promoter act
Cc1nn(-c2ccccc2)c(C)c1/C=N/NC(=O)c1cc(O)cc(O)c1	19µM*	-15%	/	0%	/	-4%
COc1cc(NC(=O)c2cccc3c2C(=O)N(Cc2cccnc2)C3)cc(OC)c1OC	1%	0%	?	-6%	2%	-8%
COc1cc(NC(=O)C2CCN(S(=O)(=O)c3ccc4c(c3)CCCC(=O)N4)CC2)cc(OC)c1	-9%	/	/	/	/	/
O=C(CCS(=O)(=O)c1ccccc1)Nc1nc2ccc(F)cc2s1	3%	-2%	/	4%	/	-4%
COc1ccc(-c2csc(N3C(=O)C4C5c6ccccc6C(c6ccccc65)C4C3=O)n2)cc1 (stereo unspecified)	6%	-1%	2%	-3%	5%	-4%
O=C(O)/C=C/c1ccc2ccccc2n1	2%	-1%	-11%	-1%	5%	1%
O=C(CSCc1ccccc1Cl)NN=C1CCCCCC1	?	-2%	-3%	-3%	4%	-1%
COc1ccccc1Oc1ccc2c(c1)C(=O)N(CC1CCCO1)C2=O (stereo unspecified)	19µM*	-2%	/	8%	/	28%
O=[N+]([O-])c1ccc(CSc2ncnc3c2ncn3C2OC(CO)C(O)C2O)cc1 (stereo unspecified)	/	/	3%	/	/	/
O=C(NNc1nc2c(F)cccc2s1)C1COc2ccccc2O1 (stereo unspecified)	?	4%	18%	7%	-1%	-4%
COc1cc(OC)c(OC)cc1/C=C1/Cc2ccccc2C1=O	5%	3%	/	-9%	/	-4%[1.84 µM]
Cc1csc2nc(CCNS(=O)(=O)c3ccc(F)cc3)cn12	-2%	/	/	/	/	/
Cc1nc(NC(=O)c2cccs2)ccc1Br	6µM*	?	11µM*	3.5µM*	-13%	3.5µM*
Oc1ccc(/C=N/N2CCCCC2)c(O)c1	19µM*	?	/	?	/	-5%[1.84 µM]
COc1ccc(-c2cc(C(=O)Nc3c(C(=O)c4ccc(C)cc4)oc4ccccc34)no2)cc1	-2%	/	/	/	/	/
O=C(c1ccccc1)c1ccc(COC(=O)c2cnccn2)cc1	24µM*	6%	4%	0%	-4%	-1%
C=CCN1C=CC(=C/C=C(/C#N)C(=O)OCC)C=C1	2.4µM*	7.3µM*	1.4µM*	2.5µM*	-5%	2µM*
Cc1cccc(N2CCN(C(=O)C3CCCN(S(=O)(=O)c4cccc5nsnc45)C3)CC2)c1C (stereo unspecified)	0%	/	0%	/	/	/
FC(F)Sc1ccc(Nc2ncnc3nc[nH]c23)cc1	?	18%	11µM*	?	0%	?
Cc1nn(C)cc1/C=C1\SC(=S)NC1=O	?	0%	2%	-1%	-1%	-1%
Cc1cccc2nc(C(=O)Nc3cccc(C(=O)NC4CC4)c3)cn12	2.4µM*	11%	/	?	/	3.2µM*
Cc1ccc(N=CNc2ccc(C)cc2C)c(C)c1	15µM*	3%	/	-4%	/	13%
CCc1ccc(NC(=S)N2CCCCCCC2)cc1	4.8µM*	?	16µM*	?	1%	?
Cc1nc(-c2ccc([N+](=O)[O-])cc2)nc2[nH]ccc(=O)c12	5.4µM*	?	/	1.1µM*	/	1.1µM*
COc1ccccc1CNC(=O)c1cn(C)c2ccc(S(=O)(=O)N(C)C3CCCCC3)cc2c1=O	2%	/	10%	/	/	/
SMILES	FLuc modulator	ELG1 genotox	SMN2 splice enh	NPC1 promoter act	Luc counter	Rab9 promoter act
CCC(=O)N1CCc2cc(CNC(=O)c3ccccc3C)ccc21	3%	/	/	/	/	/
C=CCSc1nnc(-c2cccc3ccccc23)o1	/	0%	/	/	/	/
CC(=O)c1ccc(NC(=O)NCCc2c[nH]c3ccccc23)cc1	2%	/	-4%	/	/	/
CNC(=O)c1cc2n(n1)CCCN(Cc1ccc(F)cc1)C2=O	0%	/	/	/	/	/
CCOCc1nnc(NC(=O)c2ccc(OC)cc2)s1	-27%	15%	18µM*	27%	0%	9%
Cc1ccc(CNC(=O)c2cccc(-n3cnc4cccnc43)c2)cc1	2%	/	/	/	/	/
CC(=O)Nc1sc(N/N=C/c2ccccc2)nc1-c1ccc(C)cc1	8.5µM*	4%	/	-1%	/	-2%
Cn1c(=O)n(/N=C/c2ccccc2)c2ccccc21	15µM*	2%	?	27%	0%	17%
O=C(CSc1nnc2ccccn12)NNC(=O)c1ccc(Cl)cc1	-7%	-2%	-7%	-2%	0%	-4%
Clc1cccc(Nc2ncnc3c2cnn3-c2ccccc2)c1	27µM*	?	2%	25%	3%	17%
CCc1nc(Nc2ccc(O)cc2)c2oc3ccccc3c2n1	19µM*	-8%	/	14%	/	9%
COc1ccc(CCNC(=O)Cn2nnc(-c3ccc(OC)c(OC)c3)n2)cc1OC	-6%	-3%	-8%	-3%	2%	-3%
Cc1ccc(NC(=O)C(=O)NCC(c2ccc3c(c2)OCO3)N2CCN(C)CC2)c(C)c1 (stereo unspecified)	-1%	/	/	/	/	/
CCCCCN1C=CC(=C2C(=O)c3ccccc3C2=O)C=C1	0.067µM*	-13%	-100%	0.13µM*	2.8µM*	0.016µM*
O=C(NC1CC(=O)N(c2ccc(Cl)cc2)C1)c1ccc(S(=O)(=O)N2CCCC2)cc1 (stereo unspecified)	9%	/	/	/	/	/
COc1ccc(NC(=O)c2cc(-c3ccco3)on2)cc1OC	-5%	?	/	2%	/	2%
CCn1c(COc2ccccc2)nc2ccccc21	?	21%	3%	2%	-5%	2%
